About 7,900 targets were measured; listed, in parts, are those with a hit and a random draw of the rest. About 0.6% of all pairs of compound and target were hits. Unmarked numbers belong to inactive results.
What follows are targets tested with FC(F)(F)c1ccc(/C=C/c2nc(COc3ccc(CCCCn4ccnn4)cc3)co2)cc1 [mubritinib] (assay: log2 fold change, soluble protein after heating vs DMSO (PISA); higher = thermal stabilisation; K562 cells, 10 uM, 30 min; active = over 0.2 and 3.5 SD of the protein, either way, in both replicates (recomputed)).
Summary of the method: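 Soluble protein was quantified by TMTpro 16plex LC-MS/MS after channel sums were equalised. It was obtained as the supernatant after 21,000xg for 90 min from pooled aliquots of K562 cells (2×10^6 cells/mL, 10 μM compound, 30 min) heated for 3 min across 48°C-58°C and extracted in PBS with 0.5% NP-40 at 4°C. Thermal stability values are relative to control samples and come from duplicates. They are given as log2 fold changes.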

UniProt Q8IWV2, sequence (Q8IWV2 whole entry, looked up): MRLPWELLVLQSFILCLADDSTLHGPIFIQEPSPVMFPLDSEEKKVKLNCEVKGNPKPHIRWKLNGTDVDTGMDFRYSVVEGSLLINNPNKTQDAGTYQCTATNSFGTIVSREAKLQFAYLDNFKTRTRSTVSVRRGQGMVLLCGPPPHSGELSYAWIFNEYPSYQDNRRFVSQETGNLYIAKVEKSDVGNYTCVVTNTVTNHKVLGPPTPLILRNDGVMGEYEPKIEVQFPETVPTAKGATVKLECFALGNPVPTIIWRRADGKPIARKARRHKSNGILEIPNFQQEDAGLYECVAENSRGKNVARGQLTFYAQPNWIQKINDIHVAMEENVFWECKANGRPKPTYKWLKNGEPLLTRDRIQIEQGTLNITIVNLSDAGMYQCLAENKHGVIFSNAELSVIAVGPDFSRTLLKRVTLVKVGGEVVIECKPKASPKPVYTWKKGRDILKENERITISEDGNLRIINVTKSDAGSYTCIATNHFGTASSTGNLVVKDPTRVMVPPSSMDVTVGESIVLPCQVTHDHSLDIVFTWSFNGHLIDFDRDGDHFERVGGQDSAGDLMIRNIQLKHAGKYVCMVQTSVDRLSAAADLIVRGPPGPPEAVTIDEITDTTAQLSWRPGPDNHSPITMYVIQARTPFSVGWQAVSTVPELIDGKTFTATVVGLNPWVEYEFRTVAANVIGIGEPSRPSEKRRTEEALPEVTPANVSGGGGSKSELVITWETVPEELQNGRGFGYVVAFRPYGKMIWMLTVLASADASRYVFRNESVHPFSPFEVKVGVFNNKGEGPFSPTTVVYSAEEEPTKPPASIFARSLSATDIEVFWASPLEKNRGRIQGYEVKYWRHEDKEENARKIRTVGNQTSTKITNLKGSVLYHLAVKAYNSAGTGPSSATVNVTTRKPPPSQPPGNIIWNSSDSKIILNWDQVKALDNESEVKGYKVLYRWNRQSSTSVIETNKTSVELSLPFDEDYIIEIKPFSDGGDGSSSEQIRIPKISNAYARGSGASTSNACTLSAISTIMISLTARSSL
UniProt Q92851, sequence (Q92851 whole entry, looked up): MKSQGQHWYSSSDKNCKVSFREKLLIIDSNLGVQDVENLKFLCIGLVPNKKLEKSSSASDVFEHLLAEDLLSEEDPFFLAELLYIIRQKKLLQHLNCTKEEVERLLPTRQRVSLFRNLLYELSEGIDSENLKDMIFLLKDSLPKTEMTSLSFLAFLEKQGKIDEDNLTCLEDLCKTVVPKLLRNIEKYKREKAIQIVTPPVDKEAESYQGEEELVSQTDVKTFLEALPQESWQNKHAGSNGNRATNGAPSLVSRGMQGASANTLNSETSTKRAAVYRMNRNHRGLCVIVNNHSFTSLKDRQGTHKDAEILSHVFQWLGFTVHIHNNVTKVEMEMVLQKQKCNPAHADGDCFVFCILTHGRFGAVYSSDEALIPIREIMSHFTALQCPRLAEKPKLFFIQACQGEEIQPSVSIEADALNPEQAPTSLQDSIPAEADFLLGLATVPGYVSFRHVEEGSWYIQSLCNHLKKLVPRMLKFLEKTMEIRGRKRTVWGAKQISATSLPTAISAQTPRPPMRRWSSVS
UniProt P83916, sequence (P83916 whole entry, looked up): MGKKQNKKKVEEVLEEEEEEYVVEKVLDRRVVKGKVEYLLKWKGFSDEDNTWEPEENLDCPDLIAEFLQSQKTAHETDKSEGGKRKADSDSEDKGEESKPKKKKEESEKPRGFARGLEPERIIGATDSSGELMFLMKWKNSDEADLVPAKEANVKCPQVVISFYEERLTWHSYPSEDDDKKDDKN
UniProt Q5VT25, sequence (Q5VT25 whole entry, looked up): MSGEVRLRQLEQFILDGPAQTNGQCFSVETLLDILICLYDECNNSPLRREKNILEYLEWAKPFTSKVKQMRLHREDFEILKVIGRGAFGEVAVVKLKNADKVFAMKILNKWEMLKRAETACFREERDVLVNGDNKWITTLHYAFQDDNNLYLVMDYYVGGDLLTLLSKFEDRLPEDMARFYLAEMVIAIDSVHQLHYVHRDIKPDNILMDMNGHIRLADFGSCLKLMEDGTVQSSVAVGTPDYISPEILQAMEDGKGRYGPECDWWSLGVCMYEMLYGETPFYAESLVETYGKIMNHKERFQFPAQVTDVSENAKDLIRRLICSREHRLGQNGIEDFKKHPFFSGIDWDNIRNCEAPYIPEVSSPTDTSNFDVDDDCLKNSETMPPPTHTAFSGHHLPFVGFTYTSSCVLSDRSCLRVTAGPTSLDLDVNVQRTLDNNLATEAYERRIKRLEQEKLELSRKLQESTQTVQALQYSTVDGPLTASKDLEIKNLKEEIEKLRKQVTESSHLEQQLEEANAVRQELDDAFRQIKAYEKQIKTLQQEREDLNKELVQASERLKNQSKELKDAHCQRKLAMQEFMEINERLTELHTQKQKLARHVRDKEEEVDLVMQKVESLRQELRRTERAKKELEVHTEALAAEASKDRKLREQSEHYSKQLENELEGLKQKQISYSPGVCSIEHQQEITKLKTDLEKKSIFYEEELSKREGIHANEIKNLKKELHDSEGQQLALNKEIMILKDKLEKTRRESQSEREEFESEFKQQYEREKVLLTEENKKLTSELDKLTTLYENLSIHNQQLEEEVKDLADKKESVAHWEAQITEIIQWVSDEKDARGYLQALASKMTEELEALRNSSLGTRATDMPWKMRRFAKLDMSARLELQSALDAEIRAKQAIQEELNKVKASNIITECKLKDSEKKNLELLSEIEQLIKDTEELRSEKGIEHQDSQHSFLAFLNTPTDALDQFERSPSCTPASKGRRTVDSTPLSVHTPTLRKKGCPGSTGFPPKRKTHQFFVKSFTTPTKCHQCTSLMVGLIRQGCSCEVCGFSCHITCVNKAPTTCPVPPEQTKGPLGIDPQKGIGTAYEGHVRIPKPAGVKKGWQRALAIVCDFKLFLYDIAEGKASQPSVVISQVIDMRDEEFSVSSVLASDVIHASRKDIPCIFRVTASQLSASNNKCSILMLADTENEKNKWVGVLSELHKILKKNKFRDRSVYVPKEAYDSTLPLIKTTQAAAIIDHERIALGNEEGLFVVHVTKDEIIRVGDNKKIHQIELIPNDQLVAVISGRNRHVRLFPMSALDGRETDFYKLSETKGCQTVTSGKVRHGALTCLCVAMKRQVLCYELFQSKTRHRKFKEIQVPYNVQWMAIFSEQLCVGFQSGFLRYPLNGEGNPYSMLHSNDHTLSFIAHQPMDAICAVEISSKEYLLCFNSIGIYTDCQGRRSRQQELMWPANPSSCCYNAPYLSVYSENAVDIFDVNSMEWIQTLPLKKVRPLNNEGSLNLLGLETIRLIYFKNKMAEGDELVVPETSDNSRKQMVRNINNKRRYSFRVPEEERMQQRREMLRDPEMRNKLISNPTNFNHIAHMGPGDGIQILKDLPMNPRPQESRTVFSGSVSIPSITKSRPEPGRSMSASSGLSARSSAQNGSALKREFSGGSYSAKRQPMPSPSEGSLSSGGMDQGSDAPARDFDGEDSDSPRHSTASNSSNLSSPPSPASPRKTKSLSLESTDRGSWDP
UniProt Q9Y6K0, sequence (Q9Y6K0 whole entry, looked up): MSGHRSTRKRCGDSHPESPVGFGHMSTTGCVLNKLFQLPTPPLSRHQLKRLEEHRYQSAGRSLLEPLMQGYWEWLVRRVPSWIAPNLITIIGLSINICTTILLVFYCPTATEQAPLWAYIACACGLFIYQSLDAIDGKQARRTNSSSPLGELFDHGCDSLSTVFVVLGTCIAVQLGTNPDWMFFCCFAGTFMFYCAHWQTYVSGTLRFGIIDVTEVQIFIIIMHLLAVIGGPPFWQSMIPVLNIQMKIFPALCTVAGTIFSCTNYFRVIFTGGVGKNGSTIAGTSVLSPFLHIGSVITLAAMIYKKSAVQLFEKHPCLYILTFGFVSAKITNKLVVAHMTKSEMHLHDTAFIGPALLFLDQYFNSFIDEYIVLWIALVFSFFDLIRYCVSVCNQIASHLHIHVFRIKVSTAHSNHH
UniProt Q9Y6H1, sequence (Q9Y6H1 whole entry, looked up): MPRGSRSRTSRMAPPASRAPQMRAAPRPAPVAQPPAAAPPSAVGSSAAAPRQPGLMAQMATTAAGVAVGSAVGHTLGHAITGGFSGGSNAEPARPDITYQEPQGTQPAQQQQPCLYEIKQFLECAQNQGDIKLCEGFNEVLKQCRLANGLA
UniProt Q16630, sequence (Q16630 whole entry, looked up): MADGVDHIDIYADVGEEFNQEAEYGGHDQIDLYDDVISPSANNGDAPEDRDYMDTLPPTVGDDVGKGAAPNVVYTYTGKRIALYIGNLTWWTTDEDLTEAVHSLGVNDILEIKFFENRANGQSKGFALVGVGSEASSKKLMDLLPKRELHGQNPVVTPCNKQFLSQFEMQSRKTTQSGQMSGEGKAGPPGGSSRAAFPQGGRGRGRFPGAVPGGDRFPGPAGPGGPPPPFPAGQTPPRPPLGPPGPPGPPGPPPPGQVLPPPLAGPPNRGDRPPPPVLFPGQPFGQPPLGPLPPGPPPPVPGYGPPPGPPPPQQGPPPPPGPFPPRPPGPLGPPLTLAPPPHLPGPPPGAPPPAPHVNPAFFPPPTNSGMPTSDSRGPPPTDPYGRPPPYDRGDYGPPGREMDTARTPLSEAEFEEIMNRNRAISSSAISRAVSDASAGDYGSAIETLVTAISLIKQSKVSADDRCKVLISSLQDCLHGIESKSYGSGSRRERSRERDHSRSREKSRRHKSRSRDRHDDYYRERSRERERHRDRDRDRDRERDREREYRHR
UniProt P08174, sequence (P08174 whole entry, looked up): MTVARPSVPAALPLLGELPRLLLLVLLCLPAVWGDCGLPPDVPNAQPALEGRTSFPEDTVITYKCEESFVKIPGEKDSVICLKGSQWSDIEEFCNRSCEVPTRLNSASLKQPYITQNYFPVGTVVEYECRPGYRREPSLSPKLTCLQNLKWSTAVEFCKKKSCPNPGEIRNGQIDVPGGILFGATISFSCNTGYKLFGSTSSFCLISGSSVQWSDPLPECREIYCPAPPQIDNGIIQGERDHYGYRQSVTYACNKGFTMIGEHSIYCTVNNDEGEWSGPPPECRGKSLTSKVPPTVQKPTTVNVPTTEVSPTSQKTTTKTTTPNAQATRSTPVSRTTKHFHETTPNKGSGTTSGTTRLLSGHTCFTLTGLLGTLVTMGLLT

C9orf72 (UniProt Q96LT7) and CDK13 (UniProt Q14004) are within 0.2 log units of each other in log2 fold change: 0.021 for the first, 0.023 for the second.

CTBS (UniProt Q01459) and CCNB1 (UniProt P14635) are within 0.2 log units of each other in log2 fold change: 0.025 for the first, 0.08 for the second.

COMT (UniProt P21964) and CEPT1 (UniProt Q9Y6K0) are within 0.2 log units of each other in log2 fold change: 0.06 for the first, -0.012 for the second.

Going from COPS4 (UniProt Q9BT78) to COASY isoform 2 (UniProt Q13057), the log2 fold change falls from 0.031 to -0.196.

CNOT1 (UniProt A5YKK6) and CETN3 (UniProt O15182) are within 0.2 log units of each other in log2 fold change: 0.052 for the first, 0.112 for the second.

CPSF6 isoform 2 (UniProt Q16630) and CASTOR2 (UniProt A6NHX0) are within 0.2 log units of each other in log2 fold change: 0.006 for the first, -0.032 for the second.

CASC3 (UniProt O15234) and CLUH, A0A494C0R8 are within 0.2 log units of each other in log2 fold change: 0.084 for the first, 0.072 for the second.

CLTB (UniProt P09497) and CLCN3 isoform 2 (UniProt P51790) are within 0.2 log units of each other in log2 fold change: -0.016 for the first, -0.004 for the second.

CDC123 (UniProt O75794) and CD55 isoform 7 (UniProt P08174) are within 0.2 log units of each other in log2 fold change: -0.006 for the first, -0.075 for the second.

CLUH (UniProt O75153) and CSNK1A1 (UniProt P48729) are within 0.2 log units of each other in log2 fold change: -0.018 for the first, -0.086 for the second.

CNTN4 (UniProt Q8IWV2) and CDC42BPA isoform 6 (UniProt Q5VT25) are within 0.2 log units of each other in log2 fold change: 0.224 for the first, 0.037 for the second.

CDK5RAP1 (UniProt Q96SZ6) and CASP10 isoform 4 (UniProt Q92851) are within 0.2 log units of each other in log2 fold change: -0.03 for the first, 0.084 for the second.

CBX1 (UniProt P83916) and CD151 (UniProt P48509) are within 0.2 log units of each other in log2 fold change: 0.066 for the first, -0.092 for the second.

CS (UniProt O75390) and CSTF3 (UniProt Q12996) are within 0.2 log units of each other in log2 fold change: 0.015 for the first, 0.019 for the second.

CAD (UniProt P27708) and CCAR2 isoform 2 (UniProt Q8N163) are within 0.2 log units of each other in log2 fold change: -0.006 for the first, 0.031 for the second.

COX5A (UniProt P20674) and CDK12 (UniProt Q9NYV4) are within 0.2 log units of each other in log2 fold change: 0.021 for the first, -0.043 for the second.

CHCHD2 (UniProt Q9Y6H1) and CALB1 (UniProt P05937) are within 0.2 log units of each other in log2 fold change: 0.04 for the first, 0.01 for the second.

For CPT2 (UniProt P23786), the log2 fold change was 0.763 (active).
